Assay results from the supplement of paper PMC8371130.
Counter-ions that a name gives are not always drawn.

Test system: HL-1
Test: relative cell viability (CellTiter-Glo) vs DMSO control (% of DMSO control); higher = more viable cells
Method in brief: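 Compounds at 40, 200, 1000 or 5000 nM in 0.01% DMSO were added to HL-1 mouse atrial cardiomyocytes plated at 1000 cells per well in 384-well plates. The next day, cells were exposed to 1% O2 for 48 h and then reoxygenated for 24 h, or left in normoxia for the same time. Viability was read with CellTiter-Glo luminescence and normalised to vehicle-treated controls.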

[1] = oxygen condition: hypoxia 48 h (1% O2) + reoxygenation 24 h, 40 nM
[2] = oxygen condition: hypoxia 48 h (1% O2) + reoxygenation 24 h, 200 nM
[3] = oxygen condition: hypoxia 48 h (1% O2) + reoxygenation 24 h, 1000 nM
[4] = oxygen condition: hypoxia 48 h (1% O2) + reoxygenation 24 h, 5000 nM
[5] = oxygen condition: normoxia 72 h, 40 nM
[6] = oxygen condition: normoxia 72 h, 200 nM
[7] = oxygen condition: normoxia 72 h, 1000 nM
[8] = oxygen condition: normoxia 72 h, 5000 nM

SMILES	relative cell viability [1]	relative cell viability [2]	relative cell viability [3]	relative cell viability [4]	relative cell viability [5]	relative cell viability [6]	relative cell viability [7]	relative cell viability [8]
CCOC(=O)C1=C(COCCN)NC(C)=C(C(=O)OC)C1c1ccccc1Cl (stereo not drawn) [Amlodipine]	102	101	113	100	107	107	93.2	106
COCCc1ccc(OCC(O)CNC(C)C)cc1 (stereo not drawn) [Metoprolol tartrate]	101	98	105	111	77.9	103	103	111
C=C[C@]1(C)C[C@@H](OC(=O)CS[C@@H]2C[C@H]3CC[C@@H](C2)N3C)[C@]2(C)[C@H](C)CC[C@]3(CCC(=O)[C@H]32)[C@@H](C)[C@@H]1O [Retapamulin]	104	104	105	108	98.3	97.1	89.2	81.7
Cc1cccc(Nc2ccccc2C(=O)O)c1C [Mefenamic acid]	96.6	93.4	102	113	100	105	111	110
COc1ccc2[nH]c([S+]([O-])Cc3ncc(C)c(OC)c3C)nc2c1 (stereo not drawn) [Omeprazole]	101	99.7	107	110	104	103	103	105
COc1cc2c(cc1O)CC[C@@H]1[C@@H]2CC[C@]2(C)[C@@H](O)CC[C@@H]12 [2-Methoxyestradiol]	106	104	102	112	102	105	102	109
CCOc1nc2cccc(C(=O)OCc3oc(=O)oc3C)c2n1Cc1ccc(-c2ccccc2-c2noc(=O)[nH]2)cc1 [Azilsartan Medoxomil]	101	99.2	116	116	93.4	103	100	114
Cc1nc2c([nH]1)-c1ccccc1N(C(=O)c1ccc(NC(=O)c3ccccc3-c3ccccc3)cc1)CC2 [Conivaptan HCl]	100	98.8	46.4	47.7	98	84.2	89.2	36.5
CC12CC3CC(C)(C1)CC(N)(C3)C2 [Memantine HCl]	105	105	101	106	94.5	101	108	93.4
NC(=O)NO [Hydroxyurea]	101	109	109	108	108	103	109	110
COc1cc(Nc2c(C#N)cnc3cc(OCCCN4CCN(C)CC4)c(OC)cc23)c(Cl)cc1Cl [Bosutinib]	103	104	107	121	110	125	107	116
CC1CNc2c(cccc2S(=O)(=O)N[C@@H](CCCNC(=N)N)C(=O)N2CC[C@@H](C)C[C@@H]2C(=O)O)C1 (stereo partly drawn) [Argatroban]	97.7	97.5	94.6	106	97.3	95.6	97.6	106
OC[C@@H](O)[C@@H](O)[C@H](O)[C@@H](O)CO [Sorbitol]	93	101	98	101	100	106	97.9	97.5
O=c1[nH]c(=O)n(C2CCCO2)cc1F (stereo not drawn) [Ftorafur]	101	103	104	96.9	100	101	114	89.2
COc1cc2ncnc(Nc3ccc(F)c(Cl)c3)c2cc1OCCCN1CCOCC1 [Gefitinib]	106	114	122	100	101	112	99.4	100
CNC(=O)c1ccccc1Sc1ccc2c(/C=C/c3ccccn3)n[nH]c2c1 [Axitinib]	110	114	117	116	105	108	112	111
Oc1ncnc2[nH]ncc12 [Allopurinol]	114	108	106	109	105	103	106	110
CN(C)CCOc1ccc(/C(=C(/CCCl)c2ccccc2)c2ccccc2)cc1 [Toremifene Citrate]	104	103	108	108	103	99.5	105	108
CCC1=C(C)CN(C(=O)NCCc2ccc(S(=O)(=O)NC(=O)N[C@H]3CC[C@H](C)CC3)cc2)C1=O [Glimepiride]	93.1	96.3	95.2	106	88.9	77.4	94.7	105
COc1cc([C@@H]2c3cc4c(cc3[C@@H](O[C@@H]3O[C@@H]5CO[C@@H](c6cccs6)O[C@H]5[C@H](O)[C@H]3O)[C@H]3COC(=O)[C@H]23)OCO4)cc(OC)c1O [Teniposide]	96.6	102	98.2	115	105	104	102	118
CCCS(=O)(=O)Nc1ccc(F)c(C(=O)c2c[nH]c3ncc(-c4ccc(Cl)cc4)cc23)c1F [Vemurafenib]	102	111	107	111	104	96.2	106	118
